# In PubChem BioAssay AID686978 (National Center for Advancing Translational Sciences (NCATS), 2013):
# “And” between values parts separate entries of the source, which are not always exact repeats. Equal values may be shown once. About 64,000 (15%) of roughly 420,000 compounds were called active. Not shown: some 27% with an inconclusive outcome. Calls follow the shape of the dose curve; as a rule, active = well fitted inhibition curve with a large enough effect; inconclusive = small, poorly fitted or top-dose-only effect; inactive = flat fitted curve, though single readings scatter. These entries were drawn from the full list. Some structures have more than one record in an assay (separate samples or runs), and their calls can disagree.
# Test: qHTS for Inhibitors of human tyrosyl-DNA phosphodiesterase 1 (TDP1): qHTS in cells in absence of CPT; also: nearly all actives have a fitted effect of over 55% in size
# Settings: DT40 Tdp1-/- hTDP1 cells, no CPT, ATP luminescence, 48 h; activity change, negative = growth inhibition: at 46.2 µM (top of the series)
# Summary of the method: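 Seeded 400 DT40-hTDP1 cells/well (vehicle DMSO, no 20 nM CPT); pinned compounds; ≥48 hr at 37 °C; CellTiter-Glo luminescence as viability measure.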
# % is scaled to controls: 0 for no effect and ±100 for the full control effect; potency is read from the fitted curve at half-maximal effect.
Compound,"activity change, negative = growth inhibition",Potency
COc1cc(NS(=O)(=O)c2ccc(NC(=S)NC(=O)c3ccc(Br)cc3)cc2)ncn1,-27.4% (inactive),
O=C(C1CCCO1)N(c1ccc(F)cc1)C1C=CS(=O)(=O)C1 (configuration not stated),-14.6% (inactive),
Cc1n[nH]c(=O)n1-c1ccc(C(C)C)cc1,15.4% (inactive),
COc1cc(/C=C/C(=O)OCC(=O)NC2CC2)cc(OC)c1OC,-6.43% (inactive),
CSc1ccc(S(=O)(=O)N2CCC(C(=O)NCc3ccncc3)CC2)cc1,-13.1% (inactive),
Cc1c(Cl)c([N+](=O)[O-])nn1CC(=O)NCC1CCCO1 (configuration not stated),7.74% (inactive),
COc1cccc(OC)c1C(=O)Nc1c(C(=O)N2CCN(c3ccccn3)CC2)oc2ccccc12,,25.9 µM (active)
Cc1ccc(/C=N/NC(=O)C2=NNC(c3ccccc3)(c3ccccc3)C2)c(O)c1,,4.11 µM (active)
O=C(CN1CCN(C(=O)c2ccco2)CC1)Nc1ccc(Cl)c(C(F)(F)F)c1,,16.4 µM (active)
O=C(NCCCn1ccnc1)C1CCCN(S(=O)(=O)c2cc(Cl)ccc2Cl)C1 (configuration not stated),-24.2% (inactive),
CCOc1cc(CNCc2ccccn2)ccc1OCC(=O)NC(C)(C)C,-73.4% (inactive),
CCN1CCC2(CC1)N=C(c1ccc(F)cc1)C(=S)N2C(=O)c1ccc(C)cc1,,5.8 µM (active)
Cc1ccc(NC(=O)CN(C)C(=O)Cn2nnc(-c3ccccc3)n2)cc1,-1.72% (inactive),
Cc1ccc(C)c(NC(=O)c2ccc3nccnc3c2)c1,-24.9% (inactive),
C/C=C/C(=O)OCC(=O)Nc1ccc(F)cc1Cl,2.04% (inactive),
NC(=O)c1c(NC(=O)c2ccccc2)sc2c1CCCC2,-1.15% (inactive),
Cc1nn(-c2ccccc2)c2[nH]c(C(F)(F)F)cc(=O)c12,-13.2% (inactive),
Cc1ccccc1-c1nc(CS(=O)(=O)CC(=O)NC(C)c2ccccc2)c(C)o1 (configuration not stated),,inactive and 16.4 µM (active)
O=C(Cn1c2[n+](c3ccc(C(F)(F)F)cc31)CCCCC2)Nc1c(F)cccc1F,10.3% (inactive),
Cn1c(SCC(=O)N2CCCC2)nnc1-c1ccc2c(c1)OCO2,18.9% (inactive),
O=C(O)Cc1ccc(NC(=O)Nc2cccc3ccccc23)cc1,7.53% (inactive),
Cc1ccc(C(=O)c2c(NC(=O)c3ccccc3)sc(C)c2C)cc1,,23.1 µM (active)
CCOC(=O)N1CCC(NC(=O)C(C)n2c3ccccc3c3cnn(C)c(=O)c32)CC1 (configuration not stated),-19% (inactive),
CC(C)(C)c1ccc(C(=O)NCC(=O)OCN2C(=O)c3ccccc3C2=O)cc1,-16.3% (inactive),
CSc1ncccc1C(=O)OCc1ccc(Br)cc1,-0.34% (inactive),
COc1ccc(C2C3=C(CCCC3=O)N(CC(=O)O)C3=C2C(=O)CCC3)cc1,-5.43% (inactive),
CC(=O)Nc1ccc(NC(=O)C(C)n2c3ccccc3c3nc(=O)cc(C)n32)cc1 (configuration not stated),-20.6% (inactive),
